PubChem BioAssay (Tox21)
Values joined by “and” are separate entries in the source; they are usually repeats but may differ in a detail not shown here. Equal values may be shown once. Records with an inconclusive call do not appear. Entries that show only a call come without a potency. Some compounds were tested as several samples or in several runs, with calls that do not always agree. Active and inactive are the calls of the source. Unless noted, the call rests on the fitted dose curve; in most records, active means well fitted curve in the direction sought with a large enough effect in the repeat runs; inconclusive means weak or mixed curves; inactive means no such curve, though single readings can be large; an effect the other way counts as inactive or inconclusive. Residues, ends and D or L forms follow the SMILES beside them.

Legend:
[1] = qHTS assay to identify small molecule antagonists of the glucocorticoid receptor (GR) signaling pathway - cell viability counter screen (AID 720693); conditions: GR-bla HeLa viability, CellTiter-Glo luminescence, 18 h, with 5 nM dexamethasone present; series mostly up to 58.5 µM; further: nearly all actives have a fitted effect of over 55% in size
[2] = qHTS assay for identifying genotoxic compounds that show differential cytotoxicity against isogenic chicken DT40 cell lines with known DNA damage response pathways - wild type cell line (AID 743012); conditions: DT40 wild type chicken cells viability, CellTiter-Glo, 40 h; series mostly up to 68.4 µM; further: nearly all actives have a fitted effect of over 60% in size; further: potency means the concentration at half of the fitted maximal effect
Summary of the method: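 Wild type DT40, 300 cells/well, ~0.5 h settle at 37 C/5% CO2; compounds in DMSO added by pintool; 40 h at 37 C/5% CO2; CellTiter-Glo, 30 min RT; luminescence.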

[3] = qHTS assay for identifying genotoxic compounds that show differential cytotoxicity against isogenic chicken DT40 cell lines with known DNA damage response pathways - Rev3 mutant cell line (AID 743014); conditions: chicken DT40 Rev3-/- viability, CellTiter-Glo, 40 h; series mostly up to 68.4 µM; further: nearly all actives have a fitted effect of over 55% in size; further: potency means the concentration at half of the fitted maximal effect
[4] = qHTS assay for identifying genotoxic compounds that show differential cytotoxicity against isogenic chicken DT40 cell lines with known DNA damage response pathways - Rad54/Ku70 mutant cell line (AID 743015); conditions: DT40 Rad54/Ku70 mutant viability, CellTiter-Glo, 40 h; series mostly up to 66.8 µM; further: nearly all actives have a fitted effect of over 60% in size; further: potency means the concentration at half of the fitted maximal effect
[5] = qHTS assay to identify small molecule antagonists of the androgen receptor (AR) signaling pathway - cell viability counter screen (AID 743033; further: nearly all actives have a fitted effect of over 45% in size); conditions: AR-bla HEK293 viability, CellTiter-Glo luminescence, 16 h; series mostly up to 58.5 µM
[6] = qHTS assay to identify small molecule antagonists of the androgen receptor (AR) signaling pathway using the MDA cell line - cell viability counter screen (AID 743041; further: nearly all actives have a fitted effect of over 45% in size; further: potency means the concentration at half of the fitted maximal effect); conditions: MDA-kb2 viability, CellTiter-Fluor, 16 h, cells co-treated with R1881 androgen agonist; series mostly up to 70.3 µM
Summary of the method: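 Cells were plated at 3,000 per well and left 5 h. Compounds in DMSO were then pinned in, followed by R1881. After 16 h at 37C, CellTiter-Fluor fluorescence gave viability.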

[7] = biological target: Androgen receptor (Homo sapiens) (UniProt P10275); experiment: qHTS assay to identify small molecule antagonists of the androgen receptor (AR) signaling pathway (AID 743035; active means well fitted inhibition curve with a large enough effect in the signal ratio in the repeat runs, not every such curve was filed as active; the % refers to the signal ratio); conditions: HEK293 AR-UAS-bla, R1881-stimulated, beta-lactamase FRET, 16 h; series mostly up to 58.5 µM
Chain of Androgen receptor (Homo sapiens) (P10275 whole entry, looked up): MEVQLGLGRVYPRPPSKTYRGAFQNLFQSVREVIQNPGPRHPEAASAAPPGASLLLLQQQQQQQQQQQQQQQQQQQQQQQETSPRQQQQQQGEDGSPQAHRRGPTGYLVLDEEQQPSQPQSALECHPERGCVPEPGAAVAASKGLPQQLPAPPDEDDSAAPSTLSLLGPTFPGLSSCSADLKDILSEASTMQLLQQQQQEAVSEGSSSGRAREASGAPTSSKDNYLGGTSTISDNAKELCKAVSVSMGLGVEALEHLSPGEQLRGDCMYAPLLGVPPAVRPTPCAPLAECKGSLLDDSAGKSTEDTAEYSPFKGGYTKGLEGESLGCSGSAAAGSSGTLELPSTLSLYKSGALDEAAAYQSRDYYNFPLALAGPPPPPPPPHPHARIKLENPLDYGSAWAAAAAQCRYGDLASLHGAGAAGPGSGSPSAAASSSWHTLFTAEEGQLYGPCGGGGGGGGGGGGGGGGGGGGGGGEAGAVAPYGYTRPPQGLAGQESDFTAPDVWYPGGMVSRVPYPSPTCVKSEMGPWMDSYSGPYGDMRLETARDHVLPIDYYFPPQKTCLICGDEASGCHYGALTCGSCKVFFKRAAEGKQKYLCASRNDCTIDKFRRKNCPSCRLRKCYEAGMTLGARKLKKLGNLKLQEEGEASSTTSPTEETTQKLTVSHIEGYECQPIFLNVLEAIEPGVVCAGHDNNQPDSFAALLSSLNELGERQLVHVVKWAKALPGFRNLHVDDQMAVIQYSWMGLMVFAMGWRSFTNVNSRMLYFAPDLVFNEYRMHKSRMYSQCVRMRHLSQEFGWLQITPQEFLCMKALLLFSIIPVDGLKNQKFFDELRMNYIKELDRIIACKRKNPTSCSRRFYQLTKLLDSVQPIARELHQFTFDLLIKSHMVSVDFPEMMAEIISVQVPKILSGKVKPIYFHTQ
Summary of the method: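 Fluorescence from a beta-lactamase FRET substrate (LiveBLAzer B/G, 2 h, room temperature) measured inhibition of R1881-stimulated signaling in GeneBLAzer AR-UAS-bla HEK293 cells exposed to compound for 16 h at 37C.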

[8] = biological target: Androgen receptor (Homo sapiens) (UniProt P10275); experiment: qHTS assay to identify small molecule agonists of the androgen receptor (AR) signaling pathway (AID 743036; active means well fitted activation curve with a large enough effect in the signal ratio in the repeat runs, with a control signal flat, not every such curve was filed as active; the % refers to the signal ratio); conditions: HEK293 AR-UAS-bla GripTite, beta-lactamase FRET ratio, 16 h; series mostly up to 62.4 µM
Summary of the method: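 Fluorescence from a beta-lactamase FRET substrate served as read-out in AR-UAS-bla GripTite HEK293 cells. Cells were treated with DMSO-dissolved compounds for 16 h at 37C, then with LiveBLAzer B/G substrate for 2 h at room temperature.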

[9] = biological target: Androgen receptor (Homo sapiens) (UniProt P10275); experiment: qHTS assay to identify small molecule agonists of the androgen receptor (AR) signaling pathway using the MDA cell line (AID 743040; further: nearly all actives have a fitted effect of over 20% in size; further: potency means the concentration at half of the fitted maximal effect); conditions: MDA-kb2 AR-luc cells, MMTV luciferase, 16 h; series mostly up to 70.3 µM
Summary of the method: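 Cells plated, 5 h at 37C/0% CO2; compound or DMSO pinned; 16 h at 37C; ONE-Glo added; luminescence measured after 30 min at room temperature. Reporter line: MDA-kb2 with MMTV-luciferase responsive to AR and GR.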

[10] = biological target: Androgen receptor (Homo sapiens) (UniProt P10275); experiment: qHTS assay to identify small molecule antagonists of the androgen receptor (AR) signaling pathway using the MDA cell line (AID 743042; further: nearly all actives have a fitted effect of over 55% in size); conditions: MDA-kb2 AR-luc, MMTV luciferase, R1881 antagonist, 16 h; series mostly up to 70.3 µM
Summary of the method: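 Antagonist mode: compounds plus R1881 agonist added to MDA-kb2 AR-luc cells, incubated 16 h at 37C. Luciferase reporter luminescence quantified, with multiplexed CellTiter-Fluor readout for cell viability.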

SMILES	Potency [1]	Potency [2]	Potency [3]	Potency [4]	outcome [5]	Potency [6]	outcome [7]	outcome [8]	Potency [9]	outcome [10]
NC(N)=NC(=O)c1nc(Cl)c(N)nc1N	inactive	inactive	inactive	inactive	inactive	inactive	–	–	–	–
O=C(c1ccccc1)C(O)c1ccccc1 (stereo not given)	inactive	inactive	inactive	inactive	inactive	inactive	–	–	–	–
CCCCC(CC)COC(=O)/C=C/c1ccc(OC)cc1 (stereo not given)	inactive	–	inactive	inactive	inactive	inactive	inactive	inactive	inactive	inactive
c1ccc2[nH]ccc2c1	inactive	–	inactive	inactive	inactive	inactive	inactive	inactive	inactive	inactive
Nc1ccc(S(=O)(=O)c2ccc(N)cc2)cc1	inactive	inactive	inactive	inactive	inactive	inactive	–	–	–	–
O=c1cc[nH]c(=S)[nH]1	inactive	inactive	inactive	inactive	inactive	inactive	–	–	–	–
CC(=O)Nc1nnc(S(N)(=O)=O)s1	inactive	inactive	inactive	inactive	inactive	inactive	–	–	–	–
Cc1ccc(O)cc1	inactive	inactive	inactive	inactive	inactive	inactive	inactive	inactive	inactive	inactive
OC(Cn1cncn1)(Cn1cncn1)c1ccc(F)cc1F	inactive	–	inactive	inactive	inactive	inactive	–	–	–	–
CC(C)[C@@H]1CC[C@@H](C)C[C@H]1O	inactive	inactive	inactive	inactive	inactive	inactive	inactive	inactive	inactive	inactive
O=S(=O)(O)NC1CCCCC1	inactive	–	inactive	inactive	inactive	inactive	–	–	–	–
Cc1ccc(C)c(OCCCC(C)(C)C(=O)O)c1	inactive	–	inactive	inactive	inactive	inactive	inactive	inactive	inactive	inactive
CC(=O)OCC(COC(C)=O)OC(C)=O	inactive	inactive	inactive	inactive	inactive	inactive	–	–	–	–
O=C(O)CS	inactive	–	inactive and 43.6 µM (active)	inactive and 12.3 µM (active)	inactive	inactive	–	–	–	–
C/C=C/c1ccc(OC)cc1	inactive	inactive	inactive	inactive	inactive	inactive	–	–	–	–
Cc1cc(=O)n(-c2ccccc2)n1C	inactive	inactive	inactive	inactive	inactive	inactive	inactive	inactive	inactive	inactive
O=S(=O)(O)c1ccc2cc(O)ccc2c1	inactive	inactive	inactive	inactive	inactive	inactive	–	–	–	–
O=C(C1CCCCC1)N1CC(=O)N2CCc3ccccc3C2C1 (stereo not given)	inactive	inactive	inactive	inactive	inactive	inactive	–	–	–	–
CCCN(CCC)S(=O)(=O)c1ccc(C(=O)O)cc1	inactive	–	inactive	inactive	inactive	inactive	inactive	inactive	–	inactive
CNC[C@H](O)c1cccc(O)c1	inactive	–	inactive	inactive	inactive	inactive	–	–	–	–
O=NO	inactive	inactive	inactive	inactive	inactive	inactive	–	–	–	–
Oc1ccc(/C=C/c2cc(O)cc(O)c2)cc1	inactive	7.17 µM (active) and 30.6 µM (active)	7.17 µM (active) and 15.5 µM (active) and 21.7 µM (active)	9.02 µM (active) and 27.6 µM (active) and 30.6 µM (active)	inactive	inactive	–	–	6.92 µM (active) and 2.73 µM (active)	inactive
CC(O)C(=O)O (stereo not given)	inactive	inactive	inactive	inactive	inactive	inactive	–	–	–	–
O=C(O)c1cccc([N+](=O)[O-])c1	inactive	inactive	inactive	inactive	inactive	inactive	–	–	–	–

SMILES	Potency [1]	Potency [2]	Potency [3]	Potency [4]	outcome [5]	Potency [6]	outcome [7]	outcome [8]	Potency [9]	outcome [10]
O=C(O)CCCCCCCC(=O)O	inactive	inactive	inactive	inactive	inactive	inactive	–	–	–	–
NC(=O)c1cnccn1	inactive	inactive	inactive	inactive	inactive	inactive	–	–	–	–
O=c1ccc2ccccc2o1	inactive	inactive	inactive	inactive	inactive	inactive	–	–	–	–
CCCC(O)C(CC)CO (stereo not given)	inactive	–	inactive	inactive	inactive	inactive	–	–	–	–
COC(=O)[C@H](Cc1ccccc1)NC(=O)[C@@H](N)CC(=O)O (H-Asp-Phe-OMe)	inactive	–	inactive	inactive	inactive	inactive	–	–	–	–
CCOc1ccc(NC(=O)CC(C)O)cc1 (stereo not given)	inactive	inactive	inactive	inactive	inactive	inactive	–	–	–	–
Nc1ccn([C@H]2CC[C@@H](CO)O2)c(=O)n1	inactive	–	24.3 µM (active)	53.5 µM (active) and 24.3 µM (active)	inactive	inactive	–	–	–	–
C1N2CN3CN1CN(C2)C3	inactive	–	inactive	inactive	inactive	inactive	inactive	inactive	inactive	inactive
Nc1ccc(C(=O)O)cc1	inactive	–	inactive	inactive	inactive	inactive	–	–	–	–
NC(N)=O	inactive	inactive and 24.3 µM (active)	inactive and 17.2 µM (active)	inactive and 21.7 µM (active)	inactive	inactive	–	–	–	–
O=C(O)C(=O)O	inactive	inactive	inactive	inactive	inactive	inactive	–	–	–	–
CC(C)(Oc1ccc(C2CC2(Cl)Cl)cc1)C(=O)O (stereo not given)	inactive	inactive	inactive	inactive	inactive	inactive	inactive	inactive	inactive	inactive
O=C(O)c1[nH]n(-c2ccc(S(=O)(=O)O)cc2)c(=O)c1N=Nc1ccc(S(=O)(=O)O)cc1	inactive	–	inactive	inactive	inactive	15 µM (active) and 61.3 µM (active) and 57.1 µM (active)	–	–	–	–
CCCNC(=O)NS(=O)(=O)c1ccc(Cl)cc1	inactive	–	inactive	inactive	inactive	inactive	–	–	–	–
Cn1cc[nH]c1=S	inactive	–	inactive	inactive	inactive	inactive	–	–	–	–
O=C(O)c1cccnc1	inactive	–	inactive	inactive	inactive	inactive	–	–	–	–
C[C@]12C=CC(=O)C=C1CC[C@@H]1[C@@H]2[C@@H](O)C[C@@]2(C)[C@H]1CC[C@]2(O)C(=O)CO	inactive	–	inactive	–	inactive	inactive	–	–	–	–
CCCC(CCC)C(=O)O	inactive	–	inactive	inactive	inactive	inactive	–	–	–	–
Cc1cc(=O)[nH]c(=S)[nH]1	inactive	–	inactive	inactive	inactive	inactive	–	–	–	–
Nc1ccc(S(=O)(=O)Nc2nccs2)cc1	inactive	–	inactive	inactive	inactive	inactive	–	–	–	–
Cc1ccc(S(=O)(=O)NC(=O)NN2CCCCCC2)cc1	inactive	–	inactive and 68.6 µM (active)	inactive	inactive	inactive	–	–	–	–
Cc1cn([C@H]2C[C@H](N=[N+]=[N-])[C@@H](CO)O2)c(=O)[nH]c1=O	inactive	–	–	–	inactive	inactive	–	–	–	–
O=C(O)CCCCC(=O)O	inactive	–	–	–	inactive	inactive	–	–	–	–
O=C(O)c1cc(N=Nc2ccc(S(=O)(=O)Nc3ccccn3)cc2)ccc1O	inactive	–	inactive	inactive	inactive	inactive	–	–	–	–

SMILES	Potency [1]	Potency [2]	Potency [3]	Potency [4]	outcome [5]	Potency [6]	outcome [7]	outcome [8]	Potency [9]	outcome [10]
NC(=O)NC1NC(=O)NC1=O (stereo not given)	inactive	–	inactive	inactive	inactive	inactive	–	–	–	–
N=C(N)c1ccc(OCCCCCOc2ccc(C(=N)N)cc2)cc1	–	1.88 µM (active) and 5.42 µM (active) and 1.31 µM (active)	2.98 µM (active) and 2.16 µM (active) and 1.85 µM (active)	2.66 µM (active) and 2.72 µM (active) and 1.65 µM (active)	–	inactive	–	–	–	–
Cn1c(=O)c2[nH]cnc2n(C)c1=O	inactive	–	–	–	inactive	inactive	–	–	–	–
O=C(c1ccccc1)c1ccccc1	inactive	–	–	–	inactive	inactive	inactive	inactive	–	inactive
CCCCOC(=O)CC(CC(=O)OCCCC)(OC(C)=O)C(=O)OCCCC	inactive	–	inactive	inactive and 54.5 µM (active)	inactive	inactive	–	–	–	–
COc1ccc2[nH]cc(CCNC(C)=O)c2c1	inactive	–	inactive	inactive	inactive	inactive	–	–	–	–
CCCCC1C(=O)N(c2ccccc2)N(c2ccccc2)C1=O	inactive	–	inactive	inactive	inactive	inactive	–	–	–	–
CC(=O)NS(=O)(=O)c1ccc(N)cc1	inactive	–	inactive	inactive	inactive	inactive	–	–	–	–
O=C(O)CCC(=O)O	inactive	–	inactive	inactive	inactive	inactive	–	–	–	–
OCCc1ccccc1	inactive	–	inactive	inactive	inactive	inactive	–	–	–	–
NS(=O)(=O)c1cc(C(=O)O)c(NCc2ccco2)cc1Cl	inactive	–	inactive	inactive	inactive	inactive	–	–	–	–
CC(O)CO (stereo not given)	inactive	–	inactive	inactive and 61.1 µM (active)	inactive	inactive	–	–	–	–
CC1(C)[C@@H]2CC[C@@]1(C)C(=O)C2	inactive	–	4.73 µM (active) and inactive	2.98 µM (active) and inactive	inactive	inactive	–	–	–	–
CCCCCCCCCCCCCCCC(=O)O	inactive	–	inactive	inactive	inactive	inactive	–	–	–	–
NC(=O)c1ccccc1O	inactive	–	inactive	inactive	inactive	inactive	–	–	–	–
NNC(=O)c1ccncc1	inactive	–	inactive	inactive	inactive	inactive	–	–	–	–
CC(O)CN(CCN(CC(C)O)CC(C)O)CC(C)O (stereo not given)	inactive	–	inactive	inactive	inactive	inactive	–	–	–	–
Cc1ccccc1C(OCCN(C)C)c1ccccc1 (stereo not given)	inactive	–	inactive and 61.1 µM (active) and 54.5 µM (active)	inactive and 61.1 µM (active) and 68.6 µM (active)	inactive	inactive	–	–	–	–
O=C1CN(/N=C/c2ccc([N+](=O)[O-])o2)C(=O)N1	inactive	–	54.3 µM (active) and 68.6 µM (active)	60.9 µM (active)	–	15.6 µM (active) and 54.3 µM (active) and 48.6 µM (active)	–	–	–	–
O=C1NC(=O)c2ccccc21	inactive	–	inactive	inactive	inactive	inactive	–	–	–	–
Cc1noc(NS(=O)(=O)c2ccc(N)cc2)c1C	inactive	–	inactive	inactive	inactive	inactive	–	–	–	–
COc1c2occc2cc2ccc(=O)oc12	inactive	–	inactive	inactive	inactive	inactive	–	–	–	–
CCC1(c2ccccc2)C(=O)NCNC1=O	inactive	–	–	–	inactive	inactive	–	–	–	–
Nc1ccc(O)c(C(=O)O)c1	inactive	–	inactive	inactive	inactive	inactive	–	–	–	–
